CCHF vOTU inh – CCHFV vOTU protease inhibition; Pep-AMC fluorescence; inhibition, % at 11.5 µM; hit rate 0.55% among 370,000; AID 651958; in the data active = inhibition above about 30%
PriA SSB inh – blocks PriA binding to SSB C-terminal tail; AlphaScreen SSBct-PriA binding, biotinylated peptide; AID 1272365; inhibition, % at 33 µM; hit rate 0.6% among 430,000; in the data active = inhibition mostly above about 37%, no sharp cut-off; inactive = mostly below about 20%
DUSP3 inh – blocks human VHR1 dual specificity phosphatase; P51452; recombinant VHR phosphatase, pNPP absorbance; inhibition, % at 13.3 µM; hit rate 0.52% among 290,000; AID 1654; in the data active = inhibition above about 50%
Target sequence (P51452 whole entry, looked up): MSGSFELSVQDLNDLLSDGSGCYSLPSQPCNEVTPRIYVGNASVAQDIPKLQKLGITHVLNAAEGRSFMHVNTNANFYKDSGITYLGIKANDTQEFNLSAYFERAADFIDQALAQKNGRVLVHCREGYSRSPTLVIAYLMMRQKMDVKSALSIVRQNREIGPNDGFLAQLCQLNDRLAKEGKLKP
ugtP null kill – kills S. aureus RN4220 lacking UgtP; AID 1259309; hit rate 0.54% among 330,000; growth inhibition, % (no concentration beside the values); S. aureus RN4220 ugtP deletion, OD600 growth, 16 h; in the data active = growth inhibition above about 68%
Sa RN4220 lethal – kills Staphylococcus aureus RN4220 | inhibition, % (no concentration beside the values) | AID 1259311 | S. aureus RN4220 growth, OD600, 16 h | hit rate 0.33% among 330,000; in the data active = inhibition above about 85%
Large screens that a line does not name were inactive. Hits are enriched below; roughly 1.5% of the tested compounds scored in any of these assays.

C[C@H](NC(=O)[C@@H]1Cc2ccccc2CN1)C(=O)NC1CCCCC1	DUSP3 inh 53
CCn1c2c(c(=N)c3c1CCC3)CCCC2	none
CNC(CC(C)C)C(=O)NC1C(=O)NC(CC(N)=O)C(=O)NC2C(=O)NC3C(=O)NC(C(=O)NC(C(=O)O)c4cc(O)cc(O)c4-c4cc3ccc4O)C(O)c3ccc(c(Cl)c3)Oc3cc2cc(c3OC2OC(CO)C(O)C(O)C2OC2C[C@](C)(N)C(O)C(C)O2)Oc2ccc(cc2Cl)C1O (stereo not given in full)	ugtP null kill 99.9, Sa RN4220 lethal 100.7 (no result: DUSP3 inh)
Clc1cc2c(c3ncccc13)OCN(CCC1=CCCCC1)C2	PriA SSB inh 95.0 (no result: CCHF vOTU inh, DUSP3 inh, ugtP null kill, Sa RN4220 lethal)
Cn1nccc1C(=O)Nc1nc2ccc(F)cc2s1	none (no result: CCHF vOTU inh, DUSP3 inh, ugtP null kill, Sa RN4220 lethal)
O=C(O)c1cnc2ccccc2n1	none
Cc1ccc(O)c(N=Nc2ccc(S(=O)(=O)N3CCOCC3)cc2)c1	PriA SSB inh 39.0
COc1ccccc1NC(=O)c1ccc(NS(=O)(=O)c2ccc(C(C)(C)C)cc2)cc1	none (no result: CCHF vOTU inh, DUSP3 inh, ugtP null kill, Sa RN4220 lethal)
Cc1ccc2sc(NC(=O)CN3C(=O)CCC3=O)nc2c1C	PriA SSB inh 104
COc1ccc(NC(=O)CSc2nnc(CNC(=O)c3ccc(S(=O)(=O)N4CCOCC4)cc3)n2-c2cccc(C(F)(F)F)c2)cc1	none (no result: CCHF vOTU inh, DUSP3 inh, ugtP null kill, Sa RN4220 lethal)
O=[N+]([O-])c1ccccc1Nc1nc(-c2ccccn2)cs1	PriA SSB inh 80.4 (no result: CCHF vOTU inh, DUSP3 inh, ugtP null kill, Sa RN4220 lethal)
COc1ccc(N(C(C)C(=O)N2CCC(Cc3ccccc3)CC2)S(C)(=O)=O)cc1 (stereo not given)	PriA SSB inh 54.9
Oc1cccc(/C=N/NC(=S)NCCN2CCOCC2)c1O	none (no result: PriA SSB inh, ugtP null kill, Sa RN4220 lethal)
Cc1nn(C(C)C(=O)NC2C(=O)N3C(C(=O)O)=C(CSc4nnnn4C)CSC23)cc1Cl (stereo not given)	ugtP null kill 98.6, Sa RN4220 lethal 99.8
CSc1ncccc1C(=O)N1CCN(S(=O)(=O)c2ccccc2)CC1	DUSP3 inh 58
COc1ccccc1C(=O)NCCC(=O)N(Cc1ccco1)Cc1cccs1	none
O=C(C1CC1)N1CCc2ccc(NS(=O)(=O)Cc3ccccc3)cc21	none (no result: CCHF vOTU inh, DUSP3 inh, ugtP null kill, Sa RN4220 lethal)
CCCCCCCCCCCC(=O)NC(C(=O)O)C(O)c1ccccc1 (stereo not given)	PriA SSB inh 97
COc1ccc(NC(=O)C(C)(C)CCl)cc1N1CCCCC1=O	none (no result: CCHF vOTU inh, DUSP3 inh, ugtP null kill, Sa RN4220 lethal)
C[C@H](NC(=O)c1cc2c(cn1)[nH]c1ccccc12)C(=O)O	DUSP3 inh 57 (no result: ugtP null kill, Sa RN4220 lethal)
O=C(CN1CC(=O)Oc2ccccc21)OCC(=O)c1ccccc1	PriA SSB inh 92
COc1ccc(SCC2CCN(C(=O)NCc3cccs3)CC2)cc1	none (no result: CCHF vOTU inh, DUSP3 inh, ugtP null kill, Sa RN4220 lethal)
CCCCCCCCCn1c2c(c(=N)c3c1CCC3)CCCC2	ugtP null kill 100, Sa RN4220 lethal 100 (no result: CCHF vOTU inh)
CCCCCCCCCCn1c2c(c(=N)c3c1CCC3)CCC2	ugtP null kill 100, Sa RN4220 lethal 100
CCN(CC)c1ccc(Nc2nc(-c3cccnc3)cs2)cc1	PriA SSB inh 41.2, DUSP3 inh 56.9
O=C(CC1SC(=NN=C2CCCCCC2)NC1=O)Nc1ccc(Br)cc1F (stereo not given)	none (no result: CCHF vOTU inh, DUSP3 inh, ugtP null kill, Sa RN4220 lethal)
CCCCOc1ccc(S(=O)(=O)NCCc2cn3cccc(C)c3n2)cc1	none (no result: CCHF vOTU inh, DUSP3 inh, ugtP null kill, Sa RN4220 lethal)
Cc1ccccc1OCCNc1cc(N2CCN(CCO)CC2)ccc1[N+](=O)[O-]	PriA SSB inh 42
O=C1NC(=S)S/C1=C\c1cc2ccccc2nc1N1CCCCC1	ugtP null kill 86, Sa RN4220 lethal 84
O=C1NC(=S)SC1=Cc1ccccc1Cl	ugtP null kill 100, Sa RN4220 lethal 98 (no result: DUSP3 inh)
COc1ccc(CCNC(=O)CSc2nc3ccccc3c(=O)n2CCCC(=O)NCc2cccc(Cl)c2)cc1OC	none (no result: CCHF vOTU inh, DUSP3 inh, ugtP null kill, Sa RN4220 lethal)
O=C(N1CCN(c2ccccc2)CC1)C(F)(F)C(F)F	DUSP3 inh 51.6
Cc1ccc(-n2cc(C(=O)NCCc3ccccc3)nn2)cc1	none (no result: CCHF vOTU inh, DUSP3 inh, ugtP null kill, Sa RN4220 lethal)
CCCCCCCCn1c2c(c(=N)c3ccccc31)CCC2	ugtP null kill 98, Sa RN4220 lethal 98
Cc1ccc(NC(=O)C(NC2CCCc3ccccc32)c2ccccc2)c([N+](=O)[O-])c1 (stereo not given)	PriA SSB inh 46
Cc1nc(C(N)=NOC(=O)c2ccc(Cl)cc2)c(C(F)(F)F)o1	none (no result: CCHF vOTU inh, DUSP3 inh, ugtP null kill, Sa RN4220 lethal)
O=C(NCc1ccc(Cl)cc1)C(=O)N/N=C/c1ccc(Br)cc1	DUSP3 inh 52.3 (no result: PriA SSB inh, ugtP null kill, Sa RN4220 lethal)
Cc1ccc2c(CN3CC(C)CC(C)C3)cc(=O)oc2c1C (stereo not given)	none

Source: PubChem BioAssay (several laboratories)
